Assay results: PubChem BioAssay AID504834 (National Center for Advancing Translational Sciences (NCATS), 2011)
Screen size: about 320,000 compounds; about 22,000 (6.9%) were called active. Entries that show only a call come without a potency. Roughly 27% stayed inconclusive and do not appear here. This is one part of a sample in which actives are shown more often than they occur. Unmarked numbers belong to inactive results. Calls come from the whole dose curve; as a rule, active = well fitted inhibition curve with a large enough effect; inconclusive = small, poorly fitted or top-dose-only effect, or another doubt; inactive = no such curve, though single readings can be large or run the other way.
Potency is the fitted concentration of half-maximal effect.

Experiment: Primary qHTS for delayed death inhibitors of the malarial parasite plastid, 96 hour incubation
Details: P. falciparum luciferase reporter growth; series mostly up to 28.7 µM
Method in brief: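 Cell-based qHTS: luciferase-tagged P. falciparum in erythrocytes (2% hematocrit, 0.05% parasitemia final) incubated with compounds for 96 hours, 37 C, 5% CO2; luciferase detection reagent then added and luminescence measured.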
In the case of `CNc1nc2c(C)cccn2c(=O)c1C=Nc1ccc(OC)cc1`, the Potency is reported as “inactive”.
In the case of `O=C(Nc1nnc(-c2ccco2)o1)c1ccc(S(=O)(=O)N2CCOCC2)cc1`, the Potency is reported as “inactive”.
For `C=CCNC(=S)NNC(=O)c1ccc(Br)o1`, the Potency was “inactive”.
In the case of `CC(C)(C)SCCSC1=CC(=O)CC(c2ccccc2)C1` (configuration not stated), the Potency is reported as “inactive”.
With `COc1ccc(C2=NN(C(=O)c3ccccc3C(=O)O)C(c3ccccc3O)C2)cc1` (configuration not stated) the Potency was “inactive”.
In the case of `Cc1c(C(=O)Nc2ccccn2)oc2ccc(Br)cc12`, the Potency is reported as “inactive”.
With `CCC(C(=O)NCCC(C)C)N(Cc1ccccc1Cl)C(=O)c1snc(C(N)=O)c1N` (configuration not stated) the Potency was “inactive”.
In the case of `CCOCCCNC(=O)C(NC(=O)c1ccc(=O)[nH]c1)c1ccc(C)cc1` (configuration not stated), the Potency is reported as “inactive”.
For `CCOC(=O)N1CCN(C(=O)c2ccc(S(=O)(=O)Nc3cccc(C(F)(F)F)c3)cc2)CC1`, the Potency was “inactive”.
In the case of `COc1cc(S(=O)(=O)N2CCN=C2c2ccccc2)ccc1Cl`, the Potency is reported as “inactive”.
In the case of `Cc1sc(NC(=O)C2=COCCO2)c(C#N)c1C`, the Potency is reported as “inactive”.
With `COC(=O)c1cccc(NC(=O)c2cccc(N3C(=O)CCC3=O)c2)c1` the Potency was “inactive”.
For `COc1ccc(C(=O)C2CCCN(Cc3cccn3-c3ccccn3)C2)c(C)c1` (configuration not stated), the Potency was “inactive”.
With `COc1cccc(NC(=O)c2cc(S(=O)(=O)N3CCc4ccccc43)cn2C)c1` the Potency was “inactive”.
With `CCOc1ccc(CN2CCN(CCCc3ccccc3)C(CCO)C2)cc1` (configuration not stated) the Potency was “inactive”.
With `COc1cc(NC(=O)CN2C(=O)NC(C)(c3ccc(OC(F)F)cc3)C2=O)cc(OC)c1OC` (configuration not stated) the Potency was “inactive”.
With `CC[C@H]1CN2CCc3cc(OC)c(OC)cc3[C@@H]2C[C@@H]1C[C@H]1NCCc2cc(OC)c(OC)cc21` the Potency was 0.0738 µM (active).
With `COc1ccc(C2CC(c3ccc([N+](=O)[O-])cc3)=NN2C(C)=O)cc1` (configuration not stated) the Potency was “inactive”.
For `COc1ccccc1-n1c(-c2cc(-c3ccco3)[nH]n2)n[nH]c1=S`, the Potency was “inactive”.
For `O=C(NCc1ccco1)/C(=C/c1ccco1)NC(=O)c1ccccc1`, the Potency was “inactive”.
In the case of `CC1(C)C2CCC1(CS(=O)(=O)NCCc1c[nH]c3ccccc13)C(=O)C2` (configuration not stated), the Potency is reported as “inactive”.
For `CN(c1ccccc1)S(=O)(=O)c1ccc2[nH]c(=O)[nH]c2c1`, the Potency was “inactive”.
With `COc1cccc2c(N/N=C/c3ccco3)cc(C)nc12` the Potency was “inactive”.
In the case of `COc1ccc(OC)c(CN2CCN(C(=O)CNC(=O)c3cc(C)cc(C)c3)CC2)c1`, the Potency is reported as “inactive”.
With `Cc1cc(C)nc(N2CCC(C(=O)Nc3ccc4c(c3)OCCO4)CC2)n1` the Potency was 9.28 µM (active).
In the case of `CCOC(=O)N1CCN(S(=O)(=O)c2ccc(Br)cc2)CC1`, the Potency is reported as “inactive”.
With `CC(=O)Nc1ccc(Nc2c3ccccc3nc3ccccc23)cc1` the Potency was “inactive”.
For `COc1ccc(Nc2ncnc3ccc(Br)cc23)c(OC)c1`, the Potency was “inactive”.
In the case of `CC(=O)Nc1ccc(Oc2ccc3c(c2)C(=O)NC3=O)cc1`, the Potency is reported as “inactive”.
For `Cc1cc(=O)oc2ccc(OCC(=O)O)cc12`, the Potency was “inactive”.
With `O=S1(=O)CCN(Cc2ccccc2Cl)CC1` the Potency was “inactive”.
In the case of `COc1ccc(OC)c(N=Cc2c(O)[nH]c3ccccc23)c1`, the Potency is reported as “inactive”.
With `Cc1cc(=O)n2nc(N3CCCC(C(=O)N4CCN(C)CC4)C3)sc2n1` (configuration not stated) the Potency was “inactive”.
With `N#Cc1c(-c2ccccc2)cc(-c2ccccc2)nc1SCC(=O)O` the Potency was “inactive”.
For `CCCc1c(C(=O)O)cnn1-c1ccc(Cl)cc1`, the Potency was “inactive”.
In the case of `C#C[C@]1(O)CC[C@H]2[C@@H]3CCC4=CC(=O)CC[C@@H]4[C@H]3CC[C@@]21CC`, the Potency is reported as 7.57 µM (active).
For `CC[C@@H](C)[C@H](NC(=O)CCc1c(C)c2cc3c4c(oc3c(C)c2oc1=O)CCCC4)C(=O)O`, the Potency was “inactive”.
With `CCn1c(SCC(=O)NCC2CCCO2)nc2ccccc21` (configuration not stated) the Potency was “inactive”.
In the case of `O=C(O)CCCN1C(=O)C2C3c4ccccc4C(c4ccccc43)[C@@H]2C1=O` (some centres not stated), the Potency is reported as “inactive”.
With `COc1ccc(CNC(=O)C2CC(c3ccc(C(F)(F)F)cc3)=NO2)cc1` (configuration not stated) the Potency was “inactive”.
For `Cc1cc(OC(=O)c2ccc(OC(C)C)cc2)c([N+](=O)[O-])c(=O)[nH]1`, the Potency was “inactive”.
For `CN(C)c1ccc2c(=O)[nH][nH]c(=O)c2c1`, the Potency was “inactive”.
For `O=C(CSc1ccc(-c2ccc(F)cc2)nn1)Nc1ccc2c(c1)OCCO2`, the Potency was “inactive”.
With `CC1CCCCN1S(=O)(=O)c1ccc(S(=O)(=O)N(CC(=O)Nc2ccccc2)Cc2cccs2)cc1` (configuration not stated) the Potency was 4.65 µM (active).
With `Cc1[nH][nH]c(=O)c1C(c1ccc2c(c1)OCO2)c1c(C)[nH][nH]c1=O` the Potency was “inactive”.
For `N#Cc1c(C(F)(F)F)cc(-c2ccccc2)nc1SCC(=O)N1CCOCC1`, the Potency was “inactive”.
For `CCOC(=O)c1ccccc1NS(=O)(=O)c1c(C)nc2sccn2c1=O`, the Potency was 14.7 µM (active).
In the case of `CC1CCCCC1NC(=O)c1cc(=O)[nH]c2ccccc12` (configuration not stated), the Potency is reported as “inactive”.
With `Cc1cc(NC(=O)CSCc2nc(-c3cccc(Cl)c3)oc2C)no1` the Potency was 11.7 µM (active).
For `CCn1nc(C)c(/C=N/NC(=O)Cc2ccc(Cl)cc2)c1C`, the Potency was “inactive”.
For `Fc1ccc2[nH]c3c(N4CCN(Cc5ccc6c(c5)OCO6)CC4)ncnc3c2c1`, the Potency was 2.62 µM (active).
In the case of `CN(C)c1ccc(/C=C/C(=O)c2ccc(O)cc2)cc1[N+](=O)[O-]`, the Potency is reported as “inactive”.
In the case of `CC1CCCCC1NC(=O)/C(C#N)=C/C=C/c1ccccc1[N+](=O)[O-]` (configuration not stated), the Potency is reported as 11.7 µM (active).
With `CCOC(=O)c1c(N)nn(C(=O)c2ccccc2)c1-c1ccccc1` the Potency was “inactive”.
With `COc1cc(OC)c(C(=O)OCC(=O)N2CC(=O)Nc3ccccc32)cc1OC` the Potency was “inactive”.
With `Nc1ccn(CC(=O)N2CCN(c3ccccn3)CC2)c(=O)n1` the Potency was “inactive”.
With `COc1cc(NC(=O)c2cncc(-c3ccc(C#N)cc3)c2)cc(C(=O)Nc2cccc(C(F)(F)F)c2)c1` the Potency was 6.57 µM (active).
In the case of `COc1cccc(-c2nn(C)c3sc(C(=O)N4CCN(c5ccccc5)CC4)cc23)c1`, the Potency is reported as “inactive”.
With `O=C(CS(=O)(=O)Cc1ccccc1)NCC1CCCO1` (configuration not stated) the Potency was 2.94 µM (active).
With `Nc1cc(N2CCCCCC2)c2nonc2c1[N+](=O)[O-]` the Potency was “inactive”.
For `COc1ccc([C@H]2CC(=O)C=C(c3ccc(OC(F)(F)F)cc3)C2)cc1OC`, the Potency was 11.7 µM (active).
For `NS(=O)(=O)c1ccc(CNC(=O)c2cccc(Oc3ccccc3)c2)cc1`, the Potency was “inactive”.
With `O=C(CSc1nnnn1-c1ccc2c(c1)CCC2)Nc1ccc2c(c1)OCCO2` the Potency was 10.4 µM (active).
With `O=C(O)c1[nH]c2ccccc2c1C(c1cccc(O)c1)c1c(C(=O)O)[nH]c2ccccc12` the Potency was “inactive”.
For `Cc1ccccc1-n1c(C)cc(/C=C2\NC(=O)NC2=O)c1C`, the Potency was “inactive”.
For `Cc1nn(-c2ccccc2)c(C)c1NC(=O)COc1ccc(Cl)cc1Cl`, the Potency was “inactive”.
In the case of `O=C(COC(=O)/C=C/c1ccc2c(c1)OCO2)NC1CCS(=O)(=O)C1` (configuration not stated), the Potency is reported as “inactive”.
In the case of `COc1ccc(C(=O)Nc2ccc3c(c2)OCO3)cc1OC`, the Potency is reported as “inactive”.
For `Cc1cccc(NC(=O)C2CCN(S(=O)(=O)c3cccc4cccnc34)CC2)c1`, the Potency was 5.86 µM (active).
With `COCCNc1ncnc2c1nc1n2CCCC1` the Potency was “inactive”.
In the case of `O=C(Nc1cccc(-c2nc3ccccc3[nH]2)c1)c1ccc(C(=O)Nc2cccc(-c3nc4ccccc4[nH]3)c2)cc1`, the Potency is reported as 0.37 µM (active).
In the case of `CCCCC(CC)CNCc1cccn1CCN1CCOCC1` (configuration not stated), the Potency is reported as 11.7 µM (active).
With `CCCCC/C=C/C1=CC(=O)C[C@H](c2ccc(Cl)cc2)C1` the Potency was “inactive”.
With `Cc1ccc(OCC(=O)c2cc(C)n(Cc3ccco3)c2C)c([N+](=O)[O-])n1` the Potency was “inactive”.
In the case of `CCOC(=O)C1=C(C)NC(=S)NC1c1cccs1` (configuration not stated), the Potency is reported as “inactive”.
For `CC(=O)N1CCc2cc(S(=O)(=O)Nc3ccccc3N3CCN(C)CC3)ccc21`, the Potency was “inactive”.
In the case of `COc1cc(-c2n[nH]c(=S)n2Cc2ccccc2)cc(OC)c1OC`, the Potency is reported as “inactive”.
With `NC(=O)C(Cc1ccccc1)NC(=O)C12CC3CC(CC(C3)C1)C2` (configuration not stated) the Potency was “inactive”.
With `C=C(C)c1cccc(C(C)(C)NC(=O)NC2CCCC2)c1` the Potency was “inactive”.
For `CN(C)CCCn1c(SCc2ccc(Cl)cc2)nnc1-c1ccncc1`, the Potency was 2.94 µM (active).
In the case of `Cc1ccccc1-c1n[nH]c(=S)n1C`, the activity change, negative = inhibition is reported as 19.3% [at 5.75 µM].
For `COc1cc2c(cc1OC)/C(=C/C(=O)c1ccc(NC(C)=O)cc1)NCC2`, the Potency was “inactive”.
For `CC1CCCCN1S(=O)(=O)c1ccc(C(=O)Nc2nnc(-c3cccs3)o2)cc1` (configuration not stated), the Potency was “inactive”.
With `Cc1ccc(S(=O)(=O)N(C)CC(=O)NCCc2c[nH]c3ccccc23)cc1` the Potency was “inactive”.
In the case of `CCOC(=O)N1CCN(C(=O)Cc2ccc(-n3c(=S)[nH]c4ccccc4c3=O)cc2)CC1`, the Potency is reported as 13.1 µM (active).
With `CCOCN(C(=O)Cn1c(C(C)O)nc2ccccc21)c1c(C)cccc1CC` (configuration not stated) the Potency was 8.28 µM (active).
In the case of `Cc1ccc(CC2CC(=O)N(c3cc(C)ccc3C)C2=O)cc1` (configuration not stated), the Potency is reported as “inactive”.
In the case of `COC(=O)c1sc(N2CCN(Cc3ccccc3)CC2)nc1N`, the Potency is reported as “inactive”.
In the case of `COc1ccccc1N1CC(C(=O)Nc2nnc(SCC(=O)NC(C)C)s2)CC1=O` (configuration not stated), the Potency is reported as “inactive”.
With `CCOc1ncccc1C(=O)OCC(=O)Nc1cccc(S(=O)(=O)N2CCCCCC2)c1` the Potency was “inactive”.
With `CN(C)S(=O)(=O)c1ccc(N/C=C(\[N+](=O)[O-])S(=O)(=O)c2ccccc2)cc1` the Potency was “inactive”.
In the case of `O=S(=O)(c1cnccc1N1CCN(/N=C/c2ccc(Br)cc2)CC1)N1CCCCC1`, the Potency is reported as “inactive”.
In the case of `COc1ccc(C(=O)Nc2ccc(S(=O)(=O)Nc3onc(C)c3C)cc2)cc1OC`, the Potency is reported as “inactive”.
With `O=C(Nc1ccccc1-c1nnn(CC(=O)N2CCN(c3ccccc3)CC2)n1)c1cccs1` the Potency was 9.28 µM (active).
In the case of `Cc1ccsc1C(=O)N[C@@H](C)c1nnc2ccccn12`, the Potency is reported as “inactive”.
With `Cc1ccc(S(=O)(=O)N(CC(=O)Nc2cccnc2)c2ccc(Br)cc2)cc1` the Potency was “inactive”.
With `O=C(c1cccc2ccccc12)N1CCN(c2ccccc2F)CC1` the Potency was “inactive”.
In the case of `O=C(/C=C/c1ccccc1[N+](=O)[O-])NCC1CCCO1` (configuration not stated), the Potency is reported as “inactive”.
With `CCCSc1nc2sc3c(c2c(=O)n1-c1ccc(OC)cc1)CCN(C)C3` the Potency was 4.65 µM (active).
With `CCc1nn(CCCC(=O)Nc2ccc(C)c(C)c2)c(=O)c2cc3occc3n12` the Potency was “inactive”.
For `COc1cc(C2/C(=C(\O)c3ccc4c(c3)CC(C)O4)C(=O)C(=O)N2c2nnc(C)s2)cc(OC)c1OC` (configuration not stated), the Potency was “inactive”.
For `C=CCc1c(C)nc2cc(-c3ccccc3)[nH]n2c1=O`, the Potency was “inactive”.
With `CN(c1ccccc1)S(=O)(=O)c1ccc(NC(=O)COc2ccccc2)cc1` the Potency was “inactive”.
In the case of `Cc1cc(N2CCN(c3ccc(F)cc3)CC2)n2ncnc2n1`, the Potency is reported as “inactive”.
For `O=C1CC2(CC(c3ccc(Cl)cc3)=NO2)C(=O)N1c1ccccc1` (configuration not stated), the Potency was “inactive”.
For `COc1ccc(C23NCCN2C(=O)c2ccccc23)cc1` (configuration not stated), the Potency was “inactive”.
In the case of `CCCCN1C(=O)C(=O)N(CC(=O)Nc2cccc(C(C)=O)c2)C1=O`, the Potency is reported as “inactive”.
